# High-throughput results deposited in PubChem BioAssay by National Center for Advancing Translational Sciences (NCATS).
# The list is not random: actives were taken first. Their share in the collection is about 2.2%.
# TDP-43 yeast inh: rescues yeast growth from TDP-43 toxicity | TDP-43 expressing yeast growth rescue, BacTiter-Glo, 24 h | Potency, µM (series often up to 46.1 µM), hits mostly activators | 410,000 compounds, 1.8% hits | AID 652104; further: nearly all actives have a fitted effect of over 50% in size
#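 Luminescence from BacTiter-Glo reports growth of TDP-43-expressing yeast after 24 hr at 30 deg C with compound. Cells were raffinose-pregrown to mid-log, then seeded in galactose medium at OD600=0.02.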
# Mito fusion yeast: mitochondrial division inhibition or fusion activation | Potency, µM (titrated, usually from 46.1 µM), hits mostly activators | S. cerevisiae fusion-defective mutant growth rescue, CellTiterGlo 48 h | 320,000 compounds, 0.23% hits; further: nearly all actives have a fitted effect of over 45% in size
#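 Yeast fusion mutant, YPEG (non-fermentable carbon), compound, 48 h at 37C non-permissive; CellTiterGlo added, 10 min RT, luminescence read. Rescued growth = division inhibition.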
# aSyn rescue: inhibitors of alpha-synuclein toxicity in yeast; Yeast expressing alpha-synuclein, growth rescue, BacTiter-Glo, 24 h; Potency, µM (top dose mostly 46.1 µM), hits mostly activators; 370,000 compounds, 0.14% hits; AID 652106; further: nearly all actives have a fitted effect of over 65% in size
#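 Rescue of yeast growth: cells expressing toxic alpha-synuclein, induced in galactose at OD600 0.02, incubated with compound 24 h at 30 C. ATP luminescence quantified growth; inhibitors of toxicity appear as activators.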
# FUS suppressor: rescues growth of FUS-expressing yeast; S. cerevisiae FUS-expressing, growth rescue, OD600, 24 h; Potency, µM (highest dose often 76.6 µM), most hits filed as activators; 390,000 compounds, 0.24% hits; AID 1347120; further: nearly all actives have a fitted effect of over 55% in size
#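 S. cerevisiae expressing FUS from galactose induction served as the toxicity model. Growth after 24hr at 30C, read as absorbance at 600 nm, indicates suppression of toxicity; compounds dosed at several concentrations.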
# Abeta yeast res: compounds reversing amyloid beta toxicity in yeast | yeast expressing A-beta42, growth rescue, OD600, 48 h; response scale: 0% DMSO, 100% iron-clioquinol control | Potency, µM (highest dose often 46.1 µM), actives largely listed as activators | 410,000 compounds, 0.063% hits; further: nearly all actives have a fitted effect of over 55% in size
#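 Yeast growth medium received pinned compounds, then yeast cells expressing toxic A-beta were added; plates incubated at 30 C for 48 hr. Growth read as absorbance at 600 nm, normalized to DMSO and equimolar FeCl3 plus clioquinol controls.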
# A number is an active result; – = inactive; ? = inconclusive; · = no result given. The call rests on the fitted dose curve; in most records, active means well fitted curve in the direction sought with a large enough effect; inconclusive means small, poorly fitted or top-dose-only effect, or another doubt; inactive means no such curve, though single readings can be large; an effect the other way counts as inactive or inconclusive.
SMILES,TDP-43 yeast inh,Mito fusion yeast,aSyn rescue,FUS suppressor,Abeta yeast res
C/C(=N\Nc1ccc(F)cc1F)c1ccccc1O,13µM,–,–,–,–
COc1ccc(CNC(=O)C[C@H]2C[C@H](C(=O)N(C(C)C)C(C)C)[C@@]3(C)c4[nH]c5ccc(Cl)cc5c4CCN3C2=O)cc1OC,13µM,·,–,?,–
CCC(C)(C)n1nnnc1C(c1ccc(O)c(OC)c1)N1CCN(c2nc3ccccc3s2)CC1 (stereo not drawn),20µM,–,–,–,–
CC(NCCN(C)C)C1CCC2C3CCc4cc(O)ccc4C3CCC12C (stereo not drawn),0.32µM,·,–,·,–
Ic1ccc(/C=C2\C=Cc3ccccc32)cc1,·,·,–,·,·
COc1ccc(-n2c(COc3ccc(C)cc3)nnc2SCC(=O)c2ccc(-c3ccccc3)cc2)cc1,·,·,·,–,·
COc1ccc(C2=Nc3ccccc3N(C(=O)c3ccc(C(F)(F)F)cc3)C2C(=O)NCc2ccccc2)cc1 (stereo not drawn),–,·,–,22.4µM,–
CCn1cc(C(=O)OCC(=O)OC2CC(C)CCC2C(C)C)c(=O)c2ccc(C)nc21 (stereo not drawn),22.4µM,–,–,?,–
COc1ccc(CN2C(=O)c3cccnc3C2Nc2cc(Cl)ccc2OC)cc1 (stereo not drawn),–,–,–,–,–
OC(c1ccc(F)cc1)c1nc(-c2ccncc2)cs1 (stereo not drawn),–,·,–,–,–
CC(/C=N/NC(=O)CSc1ccccn1)=C\c1ccc(C(C)C)cc1,20µM,–,–,·,–
COc1ccccc1N(CC(O)COc1ccc(C)cc1)S(=O)(=O)c1ccccc1 (stereo not drawn),–,–,?,·,–
Cc1cc(C)c(S(=O)(=O)n2ccc3ccccc32)c(C)c1,–,–,–,–,?
CCn1cc(C(=O)NNC(=O)c2ccc(Cl)cc2)c(=O)c2ccc(C)nc21,·,–,·,·,·
COC[C@@H]1CCCN1c1ccc2c(c1)O[C@@H]1CCN(C1)S2(=O)=O,·,·,·,–,·
Cc1cccc(/C(N)=N/OC(=O)c2cccnc2)c1,11µM,–,–,–,–
Nc1ncnc2c1ncn2[C@H]1CC[C@@H](CO)O1,12.6µM,–,–,–,–
COc1cc(NC(=O)CCc2c(C)noc2C)c(Cl)cc1C(=O)O,–,·,–,–,–
Cc1c(C=O)cnn1CCC(=O)O,–,·,–,–,–
CC1=C(C(=O)Nc2cc(C(=O)NCCC(C)C)ccc2C)SCCO1,–,–,–,–,–
COc1ccc(/C=C(\C#N)C(=O)Nc2cccnc2)cc1,–,–,–,·,–
CCCC(=O)NC(=S)Nc1cccc(NC(=O)c2ccc(Cl)cc2Cl)c1,–,–,–,–,–
O=C(COc1cccnc1[N+](=O)[O-])Nc1cccc(Br)c1,–,·,–,–,–
Fc1ccc(-c2nn(-c3ccccc3)cc2CNCc2ccccc2)cc1,–,–,–,–,–
COc1ccc(C)cc1NC(=O)c1c(C)oc2ncn(CC(C)C)c(=O)c12,16µM,·,·,?,–
SMILES,TDP-43 yeast inh,Mito fusion yeast,aSyn rescue,FUS suppressor,Abeta yeast res
CCOc1ccc(C(=O)Oc2cc(C)[nH]c(=O)c2[N+](=O)[O-])cc1,?,–,–,–,–
CCc1nnn2c1Cn1c3ccccc3c(=O)n1[C@@H](C)C2,·,·,·,–,·
O=[N+]([O-])c1ccc(-c2cc3ccccc3[nH]2)cc1,·,·,–,·,·
CSc1nc(C)cc(C)c1S(=O)(=O)c1ccccc1C,11µM,–,–,–,?
Cc1ccc(NC(=S)NNC(=O)CSc2nnc(SCc3cccc4ccccc34)s2)cc1,·,·,·,–,·
COc1ccc([N+](=O)[O-])cc1NC1CCCCC1,20µM,–,–,–,–
CC(C)(C)C1CCc2nc(NC(=O)Cc3cn4ccsc4n3)sc2C1 (stereo not drawn),16µM,–,–,?,–
CC(=O)N1CCCC(c2cc(C(=O)Nc3ccccc3)no2)C1 (stereo not drawn),–,·,–,–,–
Cc1ccc(C)c(N2CCN(C(=O)CCC(=O)N3CCOc4ccc(Cl)cc43)CC2)c1,?,–,?,25µM,?
COc1ccccc1/C=N/OCC(=O)NCc1ccc2c(c1)OCO2,–,–,–,–,–
CCC(C)(C)NC(=O)C(c1ccccc1F)N(Cc1ccco1)C(=O)Cn1nnc2ccccc21 (stereo not drawn),–,10µM,–,–,–
Cc1ccc(C(=O)Nc2ccc(S(=O)(=O)O)c3cc(S(=O)(=O)O)cc(S(=O)(=O)O)c23)cc1NC(=O)c1cccc(NC(=O)Nc2cccc(C(=O)Nc3cc(C(=O)Nc4ccc(S(=O)(=O)O)c5cc(S(=O)(=O)O)cc(S(=O)(=O)O)c45)ccc3C)c2)c1,·,16µM,–,·,·
Cc1ccc(S(=O)(=O)NCC2CN(S(=O)(=O)c3ccc(C)cc3)c3ccccc3C(=O)N2c2ccc(F)cc2)cc1 (stereo not drawn),·,·,·,18µM,·
COc1cccc(C(O)c2nc(-c3cccc(C(=O)O)c3)cs2)c1 (stereo not drawn),–,·,–,–,–
Cc1ccc(C)c(N2CCN(CCCNC(=O)CCC(=O)N3CCOc4ccc(Cl)cc43)CC2)c1,·,–,·,·,·
O=C(O)c1cc(N/N=C/c2ccc(-c3ccccc3)cc2)ccc1Cl,35.5µM,–,–,–,–
COc1ccc(CN2CSC(=S)N(Cc3ccc(OC)cc3)C2)cc1,32µM,–,–,–,–
CCc1cccc(C)c1NC(=O)CN1CCN(S(=O)(=O)c2ccc(C(C)(C)C)cc2)CC1,–,–,–,35.5µM,–
CC(C)NC(=O)COC(=O)c1cncc(Br)c1,–,–,–,–,–
CCOC(=O)c1ccc(NC(=O)c2nc[nH]c2C(=O)NCC(=O)OC(C)(C)C)cc1,22µM,–,–,?,?
O=C(Nc1nc2c(s1)CCCC2)c1ccc2ncsc2c1,13µM,–,–,–,–
COc1ccc2ccccc2c1/C=N/Nc1cccc(C(=O)O)c1,20µM,–,–,–,–
O=C(OCc1c(Cl)cccc1Cl)c1cccnc1Cl,12.6µM,–,–,–,–
Cc1ccc(CCNC(=O)c2sc3nc4n(c(=O)c3c2C)CCCC4)cc1,16µM,·,·,–,–
COc1ccc(-c2cc(NC=O)c3ncc(-c4cccc(OC)c4)n3c2)cc1,10µM,·,–,–,–
COc1ccc(-c2ccnc3nc(N4CCN(c5ccccc5)CC4)nn23)cc1,14µM,13µM,–,–,–
CCC(=O)Nc1nc(-c2ccccc2)ns1,8.9µM,–,·,–,–
Cc1nnc(SCCC(=O)Nc2nc(-c3ccccc3)ns2)s1,?,–,·,–,–
